Measurements reported in PubChem BioAssay AID2496 (Sanford-Burnham Center for Chemical Genomics, 2010).
Activity calls are given as the source filed them. Cut-off read from the data, not from the text of the source: active = IC50 below about 40 µM; inactive = the rest.

Experiment: HTRF spectral interference by compounds, SAR follow-up, artefact control, biochemical, fluorescence ratio (AID 2496)
Conditions: HTRF spectral interference counter-screen

For `O=C(c1ccc2nc(-c3ccco3)c(-c3ccco3)nc2c1)N1CCC2(CC1)OCCO2`, the IC50 was > 50 µM (inactive).
